Screening data (PubChem BioAssay)
This is a sample that favours compounds with a hit; in the whole collection about 19% have one here.
DT40 TDP1 CPT: DT40-hTDP1 cell growth loss with CPT | chicken DT40 Tdp1-/-;hTDP1 cells + 20 nM CPT, ATP luminescence, 48 h | Potency, µM (titrated, usually from 46.2 µM), for inactives: top-dose activity change, negative = growth inhibition, actives largely listed as inhibitors | 420,000 compounds, 12% hits; note: potency is the fitted concentration of half-maximal effect; nearly all actives have a fitted effect of over 55% in size
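Cell growth measured by CellTiter-Glo luminescence after a minimum 48 h, 37 C compound exposure with 20 nM CPT in Tdp1-knockout DT40 cells stably expressing hTDP1, seeded 400/well; qHTS titration format.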
TDP1 block: TDP1 (human) enzyme inhibition. AID 485290. Potency, µM (titrated, usually from 130 µM), for inactives: at the highest dose activity change, negative = inhibition, actives largely listed as inhibitors. Q9NUW8. recombinant TDP1, AlphaScreen DNA substrate cleavage. 350,000 compounds, 0.28% hits; note: potency is the fitted concentration of half-maximal effect; nearly all actives have a fitted effect of over 40% in size
Target sequence (Q9NUW8 whole entry, looked up): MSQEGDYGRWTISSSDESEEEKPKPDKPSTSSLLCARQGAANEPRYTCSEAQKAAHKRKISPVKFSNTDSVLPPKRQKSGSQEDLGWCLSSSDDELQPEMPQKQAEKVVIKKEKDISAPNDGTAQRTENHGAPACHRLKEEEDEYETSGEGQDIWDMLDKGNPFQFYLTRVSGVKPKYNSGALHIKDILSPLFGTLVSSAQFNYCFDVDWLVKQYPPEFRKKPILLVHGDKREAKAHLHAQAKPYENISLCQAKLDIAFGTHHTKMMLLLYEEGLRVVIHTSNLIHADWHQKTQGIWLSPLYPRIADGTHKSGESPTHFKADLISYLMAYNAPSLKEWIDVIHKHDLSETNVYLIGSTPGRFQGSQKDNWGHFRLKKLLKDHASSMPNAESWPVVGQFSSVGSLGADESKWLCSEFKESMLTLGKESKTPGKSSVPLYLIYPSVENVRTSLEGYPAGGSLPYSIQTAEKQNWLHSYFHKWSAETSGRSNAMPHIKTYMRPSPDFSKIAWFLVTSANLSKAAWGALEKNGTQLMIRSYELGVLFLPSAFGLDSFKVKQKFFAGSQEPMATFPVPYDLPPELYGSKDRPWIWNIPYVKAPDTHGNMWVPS
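Steps: enzyme plus compound, 15 min RT; add biotin/phosphotyrosine-FITC oligonucleotide (15 nM final), react 5 min; add donor/acceptor beads (10 ug/ml final), 10 min; read AlphaScreen. Tdp1 at 1 nM final.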
ELG1 DNA repair: blocks ELG1-dependent DNA repair in HEK293T cells. HEK293T ELG1-luciferase reporter, luminescence, 16 h; DNA damage induced by 5-fluorouridine. Potency, µM (highest dose often 46.1 µM), for the others: top-dose activity change, negative = inhibition, hits mostly inhibitors. 330,000 compounds, 2.3% hits. AID 504467; note: potency is the fitted concentration of half-maximal effect; nearly all actives have a fitted effect of over 55% in size
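DMSO vehicle served as the neutral condition. Each well held 2,000 cells given 5-fluorouridine plus compound; after 16 hr at 37 °C/5% CO2, ONE-Glo was added and luciferase measured 30 min later.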
IL-1B inflam inh: inflammasome signaling inhibition, IL-1 beta readout; 360,000 compounds, 4.7% hits; THP-1 LPS/ATP IL-1B secretion, AlphaLISA, 16 h; active compounds read low; AID 743279; activity change, % at 57.5 µM; in the data active = activity change below about -50%; inconclusive = mostly about -30% to -49%
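Secreted IL-1B measured by AlphaLISA bead assay after 16 h compound exposure of THP-1 cells; compounds (final up to 57.5 uM) added 1 h before LPS (250 ng/mL) and ATP (1.25 mM) stimulation; lower signal means less secretion.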
TDP1 cell noCPT: qHTS for Inhibitors of human tyrosyl-DNA phosphodiesterase 1 (TDP1): qHTS in cells in absence of CPT. DT40 Tdp1-/- hTDP1 cells, no CPT, ATP luminescence, 48 h. Potency, µM (doses to about 46.2 µM), for inactives: at the top dose activity change, negative = growth inhibition, most hits filed as inhibitors. 420,000 compounds, 15% hits; note: potency is the fitted concentration of half-maximal effect; nearly all actives have a fitted effect of over 55% in size
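Growth of hTDP1-complemented DT40 Tdp1-knockout cells is measured by ATP luminescence after at least 48 hr compound exposure at 37 °C, with DMSO substituting for the 20 nM CPT used in the parallel screen.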
Giardia kill: Giardia lamblia killing; 340,000 compounds, 0.15% hits; AID 540267; Giardia lamblia trophozoite viability; activity change, % at 7.66 µM, hits read low; in the data active = activity change below about -80%; inconclusive = between about -30% and that limit;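 note: parasites exposed to compound for two days anaerobically before the ATP read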
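Viability, read as ATP luminescence: trophozoites at 100 cells/well, compound added, 48 hrs anaerobic at 37 deg C, then 15-30 min room-temperature development before reading.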
Active calls of the source: *; ? = inconclusive; . = no result given; [ ] = another dose, or the depositor's remark. Unless noted, calls come from the whole dose curve; as a rule, active = well fitted curve in the direction sought with a large enough effect; inconclusive = small, poorly fitted or top-dose-only effect, or another doubt; inactive = no such curve, though single readings can be large; an effect the other way counts as inactive or inconclusive. % is set by controls: 0 for no effect and ±100 for the full control effect.

SMILES	DT40 TDP1 CPT	TDP1 block	ELG1 DNA repair	IL-1B inflam inh	TDP1 cell noCPT	Giardia kill
CN(CCOC(=O)c1ccco1)Cc1ccccc1	12.4%	-3.5%	4.2%	0.0	5.4%	-23.9
C=CCOc1ccc(C(=O)/C=C2/C(=O)Nc3ccccc32)cc1	16.4µM*	.	-4.2%	-91.7*	13µM*	8.3
CCCN(CCC)C(=O)Cn1c(=O)n(-c2cccc(C)c2)c(=O)c2c1c1cc(OC)ccc1n2C	14.6µM*	-5.9%	.	.	23.1µM*	.
CN(Cc1ccccc1)C(=O)CSc1nc2ccsc2c(=O)n1-c1ccc(F)cc1	?	-3.4%	.	.	20.6µM*	.
Cc1cc(N2CCN(C(C(=O)NC3CCCC3)C(C)(C)C)CC2)c2ccccc2n1 (stereo not given)	?	.	.	-7.2	11.6µM*	.
Cc1onc(-c2ccc(Cl)cc2)c1-c1ccnc(SCC(=O)Nc2cc(Cl)cc(Cl)c2)n1	?	5.0%	?	-12.8	?	-4.0
O=C(CSc1nnc(CNC(=O)c2cccc(C(F)(F)F)c2)o1)NC1CCCCC1	-1.6%	2.1%[56.1 µM]	-5.0%	10.9	15.4%	10.2
COc1cccc(C2=Nn3c(nnc3-c3ccccc3O)SC2)c1	?	7.4%	9.6%	22.9	?	-11.6
COc1ccc(NC(=O)CCCN2C(=O)CN(C)C2=O)cc1Cl	18.4%	1.3%	16.3%	10.1	-8.8%	22.3
CCOC(=O)c1c(NC(=O)CC)sc2c1CCN(Cc1ccccc1)C2	?	.	-4.4%	8.6	?	-13.4
CCN(CC)C(=O)CSc1nc2c(sc(=S)n2-c2ccccc2)c(=O)n1-c1ccc(OC)c(OC)c1	-2.1%	.	?	?	-3.2%	-5.6
COCCCNC(=O)c1oc2c(c1C)-c1nn(Cc3cccc(Cl)c3)cc1CC2	20.6µM*	1.3%	.	.	18.4µM*	.
C/C(=N\NC(=S)NC1CCCCC1)c1cccs1	13µM*	0.0%	-29.6%	19.3	10.3µM*	17.6
O=C1CN(C(=O)CNCc2ccccc2Cl)c2ccccc2N1	-6.6%	-10.3%	5.4%	-8.0	-6.0%	14.9
NNC(=O)c1nc[nH]c1C(=O)Nc1ccccc1	-23.1%	.	2.6%	0.0	0.3%	-10.7
CCn1c(-c2ccc(C(C)(C)C)cc2)n[nH]c1=S	14.6µM*	5.6%	-3.3%	-3.6	8.2µM*	-19.8
O=[N+]([O-])c1ccc(Sc2ccccn2)nc1	-0.8%	9.6%	6.5%	9.5	12.0%	7.8
COc1ccc2c(C)c(CCC(=O)NCCc3ccc(OC)c(OC)c3)c(=O)oc2c1	13µM*	2.5%	.	.	?	.
COc1ccc(-c2ccnc(-n3ncc(C(=O)NCc4cccnc4)c3C3CC3)n2)cc1F	-8.9%[9.04 µM]	.	.	.	16.4µM*	.
COc1ccc(NC(=O)CSc2nc(=O)n(CCN3CCOCC3)c3c2CCC3)cc1	-5.3%	.	-7.3%	-1.0	9.1%	-8.0
Cc1cc(C(=O)OC(C)C(=O)Nc2cccc(Cl)c2)on1 (stereo not given)	-3.0%	6.7%	11.7%	3.3	-24.4%	-7.4
CC1CN(C(=O)COC(=O)c2cccc(S(=O)(=O)N3CCc4ccccc43)c2)CC(C)O1 (stereo not given)	?	-2.6%	-19.6%	15.0	?	8.2
Cc1ccc(S(=O)(=O)N(C(=O)c2ccncc2)c2ccc(OC(=O)c3ccncc3)cc2)cc1	?	2.7%	-12.1%	?	?	2.2
CC1CC2C3CC(F)C4=CC(=O)C=C[C@@]4(C)[C@@]3(F)C(O)C[C@]2(C)[C@]1(O)C(=O)COC(=O)C(C)(C)C (stereo not given in full)	-0.4%	2.3%[56.1 µM]	.	.	?	.
Cc1ccc2nc(N(CCCN(C)C)C(=O)c3ccc(Br)s3)sc2c1	?	-2.3%	25.5%	-78.7*	23.1µM*	15.4
SMILES	DT40 TDP1 CPT	TDP1 block	ELG1 DNA repair	IL-1B inflam inh	TDP1 cell noCPT	Giardia kill
CCCNC(=O)c1ccc(C)c(NC(=O)C2=C(C)OCCS2)c1	18.9%	.	1.7%	5.7	-23.1%	5.9
CC1(c2ccccc2Cl)NC(=O)N(CC(=O)c2ccc3c(c2)OCO3)C1=O (stereo not given)	11.9%	-8.8%	10.7%	17.0	-20.0%	30.8
COC(=O)c1ccc(CSc2nc(C)nc3sc(C)c(C)c23)o1	14.6µM*	-1.0%	17.6%	38.0	10.3µM*	-4.5
COc1ccc2cc(CN(C(=O)c3cc(C)nn3C)C3CC3)c(-c3ccc(Cl)cc3)nc2c1	-71.9%	.	.	.	?	.
O=[N+]([O-])c1ccc(CSc2ccc(S(=O)(=O)N3CCCCCC3)cn2)cc1	23.1µM*	-1.5%	-19.0%	-8.5	16.4µM*	13.5
Cc1nc2cc(NC(=O)c3ccc(Cl)cc3)ccc2n1C	-17.5%	.	?	0.0	-14.2%	4.2
CC(=O)C1C(=O)C=C(c2cccs2)CC1c1ccccc1 (stereo not given)	13.9%	0.0%	1.7%	-14.0	?	5.5
COc1ccc(C(=O)NCCn2cc(SCC(=O)NCc3ccco3)c3ccccc32)cc1	7.31µM*	9.8%	?	-1.8	5.8µM*	10.2
Cn1c(NC(=O)c2cc(Cl)ccc2Cl)cc(=O)n(C)c1=O	3.5%	2.5%	17.4%	6.1	0.8%	-5.2
Cc1nc2cnc(N3CCNCC3)nc2n(C2CC2)c1=O	1.1%	.	.	.	-16.3%	.
CC(C)C(=O)Nc1ccc(S(=O)(=O)N2CCC(c3nc4ccccc4[nH]3)CC2)cc1	?	1.4%	5.8µM*	-22.6	20.6µM*	23.4
CCOc1cc(/C=C/C(=O)c2ccc(C)cc2)ccc1OCC(=O)N(C)C	18.4µM*	4.5%	18.4µM*	-105.4*	20.6µM*	21.0
COc1ccc(-n2nc(C(=O)NCC3CCCO3)c3ccccc3c2=O)cc1 (stereo not given)	-20.4%	2.1%	4.1%	-13.9	7.2%	17.4
CN(C)c1nc(OCCNC(=O)Nc2ccccc2)nc(N2CCOCC2)n1	23.1µM*	4.7%	-19.0%	-9.5	-78.0%	8.6
COc1ccc2oc(=O)c(C(=O)Oc3ccc(NC(C)=O)cc3)cc2c1	-5.6%	3.1%	4.8%	7.9	-5.3%	-20.5
CC[C@@H](NCCCn1cnc2c(SC)ncnc21)c1ccccc1	16.4µM*	.	.	0.4	?	.
Cc1cccc(-c2nc3c(cnn3-c3ccccc3)c(=O)n2-c2ccc(Cl)cc2)c1	?	4.8%[12.3 µM]	.	.	14.6µM*	.
O=C(Nc1cc(C(F)(F)F)ccc1N1CCOCC1)C1Cc2ccccc2CN1C(=O)c1ccco1 (stereo not given)	16.4µM*	2.1%	-20.9%	26.6	?	-3.3
CC(=O)Nc1ccc(-c2ccnc3c2CC(C(=O)Nc2ccc(C(C)C)cc2)O3)cc1 (stereo not given)	?	.	.	-23.3	?	.
COc1cc(C(=O)C(=O)N2CCC(Cc3ccccc3)CC2)cc2ccccc12	16.4µM*	.	.	1.5	23.1µM*	.
Cc1ccc(C(=O)Nc2nc(COc3ccccc3)cs2)s1	?	-1.0%	.	-87.3*	?	-0.9
